LmPK inh: inhibitors of Leishmania mexicana pyruvate kinase; Potency, µM (highest dose often 57.5 µM), for inactives: top-dose activity change, negative = inhibition, usual class: inhibitors; AID 1721; purified LmPK, Kinase-Glo ATP luminescence, 1 h; Q27686; actives 0.37% (n = 290,000)
Target sequence (Q27686 whole entry, looked up): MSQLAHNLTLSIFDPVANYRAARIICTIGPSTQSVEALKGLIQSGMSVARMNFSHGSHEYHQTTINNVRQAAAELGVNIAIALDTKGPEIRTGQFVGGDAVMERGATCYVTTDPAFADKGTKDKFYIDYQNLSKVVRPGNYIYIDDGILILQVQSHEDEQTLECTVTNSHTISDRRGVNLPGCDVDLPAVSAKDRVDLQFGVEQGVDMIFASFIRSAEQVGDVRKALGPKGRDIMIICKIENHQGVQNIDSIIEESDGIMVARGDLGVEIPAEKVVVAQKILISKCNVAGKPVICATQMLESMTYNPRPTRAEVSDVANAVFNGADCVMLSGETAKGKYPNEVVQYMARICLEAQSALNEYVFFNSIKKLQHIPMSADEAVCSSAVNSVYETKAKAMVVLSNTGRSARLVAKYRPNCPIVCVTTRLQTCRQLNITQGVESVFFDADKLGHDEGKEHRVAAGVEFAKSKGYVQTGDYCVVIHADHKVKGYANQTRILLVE
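qHTS format; LmPK 0.1 nM; substrates PEP 0.5 mM and ADP 0.1 mM. One-hour room-temperature incubation, then coupled luciferase luminescence; 0.5 nM enzyme wells mark activation.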
RE007 growth inh: less growth of the S. pombe RE007 Vpr strain. S. pombe RE007 Vpr strain, BacTiter-Glo ATP luminescence, 24 h. Potency, µM (highest dose often 92.2 µM), inactives show at the top dose activity change, negative = less growth, hits mostly inhibitors. actives 0.21% (n = 360,000). AID 651644; active = well fitted falling curve with a large enough effect; inconclusive = small, poorly fitted or top-dose-only effect; inactive = no such curve, though single readings can be large or run the other way; note: nearly all actives have a fitted effect of over 50% in size
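Fission yeast RE007 carrying one integrated HIV-1 vpr copy, seeded at OD 0.01 in PMG+AL medium with 23 nL pinned compound. Grown 24 h at 30 degrees; viability read by BacTiter-Glo luminescence after 5 min.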
Sm TGR inh: blocks Schistosoma mansoni thioredoxin glutathione reductase; Q962Y6; AID 485364; purified TGR, DTNB reduction, TNB absorbance 405 nm; actives 3% (n = 360,000); Potency, µM (titrated, usually from 114 µM), for inactives: at the highest dose activity change, negative = inhibition, hits mostly inhibitors; note: nearly all actives have a fitted effect of over 60% in size
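Kinetic colorimetric format: TGR-catalysed, NADPH-driven DTNB reduction monitored via TNB absorbance. Enzyme dispensed at 20 nM; compound exposure 15 min at room temperature before reaction start.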
Tb PYK inh: inhibitors of Trypanosoma brucei pyruvate kinase; TbPYK enzyme, Kinase-Glo Plus ATP luminescence, 45 min; Potency, µM (highest dose often 76.8 µM), inactives show at the highest dose activity, negative = inhibition, usual class: inhibitors; actives 0.12% (n = 410,000); AID 624173; note: nearly all actives have a fitted effect of over 50% in size
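Luminescent Kinase-Glo Plus end-point after 45 min room-temperature reaction of T. brucei pyruvate kinase started with 130 uM ADP (final). Buffer TEA 50 mM pH 7.2 with KCl, MgCl2, BSA, Tween-20; titration-based qHTS with fitted concentration-effect curves.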
Active calls of the source: *; ? = inconclusive; / = not tested or not shown; [ ] = remark or other dose. A selection: hits, their analogues and other compounds. The true share with any hit is near 3%. Unless noted, calls come from the whole dose curve; as a rule, active = well fitted curve in the direction sought with a large enough effect; inconclusive = small, poorly fitted or top-dose-only effect, or another doubt; inactive = no such curve, though single readings can be large; an effect the other way counts as inactive or inconclusive. % is set by controls: 0 for no effect and ±100 for the full control effect; potency is the fitted concentration of half-maximal effect.

SMILES | LmPK inh | RE007 growth inh | Sm TGR inh | Tb PYK inh
O=C1CC(N2CCC(c3nc4ccccc4[nH]3)CC2)C(=O)N1c1ccccc1F (configuration not stated) | 1% | 35µM* | 32µM* | 4%
O=C(/C=C/c1ccco1)Nc1cccc(NC(=O)/C=C/c2ccco2)n1 | 1% | 1% | -36% | -7%
CCN(Cc1ccccc1)C(=O)Cn1c(=O)n(-c2ccc(F)c(Cl)c2)c(=O)c2sc3ccccc3c21 | / | / | 1% | -9%
Clc1nssc1=Nc1nncs1 | / | -1% | 50µM* | 5µM*
Cc1ccc(NC2=C(Cl)C(=O)OC2OC(=O)c2ccco2)cc1 (configuration not stated) | 8% | 6% | 14µM* | 6%
O=C(c1ccc(Cl)cc1)C(CN1CCCC1)c1ccccc1 (configuration not stated) | 0% | ? | 28µM* | -5%
O=C(Nn1c(O)c(C=C2N=c3ccccc3=N2)sc1=S)c1ccccc1Cl | -7% | -8% | -13% | 2%
COc1ccc(Br)cc1CNC(=O)C1COc2ccccc2C1 (configuration not stated) | / | / | -1% | 2%
CCN(CC)C(=O)CSc1nc(-c2ccc(C)cc2)nc2c1Cc1c(CO)cnc(C)c1O2 | / | / | 20µM* | 0%
CC(C)CC1(C(=O)NCCc2c[nH]c3ccccc23)C=CCN1C(=O)c1ccccc1 (configuration not stated) | -1% | 8% | 40µM* | -13%
N#Cc1c(NC(=O)/C=C/c2ccco2)sc2c1CCCC2 | 1% | -29% | 20µM* | 0%
COC(=O)N=Nc1c(O)[nH]c2ccc(Br)cc12 | -1% | -12% | 1% | -17%
COc1ccc(-n2ccnc(NCc3cccs3)c2=O)cc1 | / | / | ? | -2%
COc1ccccc1C(CCN(Cc1ccccc1)C(C)=O)c1ccco1 (configuration not stated) | -14% | 15% | 18µM* | -3%
Cc1ccc(N2C(=O)NC(=O)/C(=C\c3cnc(-c4ccccc4)nc3)C2=O)cc1 | 9% | ? | 1.6µM* | -4%
Cc1ccc(S(=O)(=O)Nc2c(O)ccc3ccccc23)cc1 | / | -5% | / | -14%
COc1ccc(NC(=O)C2C3C=CC(C3)C2C(=O)O)cc1 (configuration not stated) | -2% | -1% | -17% | 2%
CCc1ccc(NC(=O)C/C(C)=N/NC(=O)OCc2ccc(OC)cc2)cc1 | 0% | 4% | -10% | -4%
NCC(O)c1cc(O)c(O)cc1F (configuration not stated) | / | 0%[18.4 µM] | 45µM* | -5%
CN(C)C(=O)c1nc2ccccc2s1 | 0% | 9% | -1% | 5%
CCc1cc(=O)[nH]c(SCc2nc(-c3cccc(Cl)c3)no2)n1 | / | / | 0% | -6%
O=C(CCN1CCc2ccccc21)c1ccc2c(c1)OCCO2 | -21% | ? | ? | -8%
COc1cc(OC)cc(N2C(=O)CC(N3CCC(C(=O)N4CCCCC4)CC3)C2=O)c1 (configuration not stated) | 1% | 32µM* | ? | 3%
O=C(NN1CCCC1)NS(=O)(=O)c1ccc(Cl)cc1 | / | / | / | -7%
CN(CCC1CCOCC1)C(=O)CC1C(=O)NCCN1Cc1ccoc1 (configuration not stated) | -2% | 1% | ? | 0%
SMILES | LmPK inh | RE007 growth inh | Sm TGR inh | Tb PYK inh
O=C(NCCCN1CCN(c2ccc(F)cc2)CC1)c1cc2c(Cl)nc3ccccc3c2s1 | / | / | -1% | 1%
Cc1nc(N)sc1C(=O)N1N=N1 | 1% | 1% | 2.5µM* | -2%
COc1ccc(OCC(=O)Nc2nccs2)cc1 | 25µM* | -6% | 31% | -25%
CCOC(=O)c1ccc(N2C(=O)CC(Sc3nnc(C)s3)C2=O)cc1 (configuration not stated) | 4% | 20µM* | 4.5µM* | ?
CCCCNC(=O)CCCn1c(=O)c2ccccc2n(Cc2ccccc2C)c1=O | / | / | -3% | 5%
CCC(C)(C)n1nnnc1CN1CCc2ccccc21 | -1% | 3% | 7.1µM* | -1%
C/C=C(\C)C(=O)NCCN1C2=NC[C@@H](Cc3ccccc3)N2C[C@H]1Cc1ccc(O)cc1 | 2% | -9% | -1% | -3%
Cc1ccccc1-n1c(SCC(=O)Nc2ccc(Cl)cc2Cl)nc(O)cc1=O | / | / | -1% | 7%
CCOc1cc(C(=O)Nc2ccc(-c3nc4ccccc4s3)cc2Cl)cc(OCC)c1OCC | / | / | 9% | 3%
O=C(c1ccco1)N1CCN(S(=O)(=O)c2ccc(Br)s2)CC1 | 3% | -1% | 11µM* | -27%
O=C(CSc1cccc2cccnc12)NCc1ccco1 | 4% | 4% | 45µM* | -8%
CCN=c1scc(-c2cccs2)n1/N=C/c1cc(OC)ccc1O | -4% | -12% | -1% | -17%
Cc1ccccc1C(=O)Nc1ccc(OCc2cc(=O)n3ccccc3n2)cc1 | / | / | 1% | -1%
O=C1/C(=C/c2ccc(O)c(O)c2)SC(=S)N1Nc1ccccc1 | -2% | 3% | -25% | -31%
Cc1cccc(NC(=O)c2ccc([N+](=O)[O-])s2)n1 | 1% | 16µM* | 0% | 1%
Cc1cc(NC(=O)c2ccoc2C)ccc1Br | / | ? | 6% | -12%
O=P(C(=NCCO)NO)(N1CCOCC1)N1CCOCC1 | 13% | 2% | -20% | 4%
COC(=O)[C@@H]1C[C@@]2(O)[C@@H](O)[C@@H](O)[C@@H](O)C[C@H]2N1Cc1ccc(Cl)cc1 | -10% | 2% | 40µM* | 8%
Cc1ccc(/C=C/C(=O)OCC(=O)Nc2cccnc2Cl)o1 | / | -19% | / | -11%
C=CCc1cc(/C=C/c2nc(O)c([N+](=O)[O-])c(=O)[nH]2)cc(OC)c1O | -1% | -7% | 45µM* | 0%
Cc1ccc(CN(C)c2nc(-c3cccnc3)nc3ccccc23)o1 | -1% | 3% | 40µM* | -5%
Cc1ccc(Nc2nc(N)c3ccccc3n2)cc1Cl | -1% | -13% | 3% | 1%
COc1cc2c(cc1NC(=O)CSc1nnc(Cc3cccs3)n1Cc1ccco1)oc1ccccc12 | 2% | -7% | -17% | -10%
COc1cc(NC(=O)Cn2ncc(Cl)c(Cl)c2=O)c(C)cc1[N+](=O)[O-] | 3% | -4% | 40µM* | 0%
CCC(C)[C@@H](NC(=O)OC(C)(C)C)c1nnc(S(=O)(=O)Cc2cccc(C)c2)o1 (some centres not stated) | 4% | -21% | 2µM* | -4%
CCN1C(=O)[C@H]2[C@@H](c3ccc(-c4ccccc4)cc3)N[C@@](C)(C(=O)OC)[C@H]2C1=O | / | -8% | 40µM* | -7%
